Compound activity deposited in PubChem BioAssay by several laboratories.
Most compounds without a hit are left out; they make up all but 1.9% or so of the library.
PABP1 MLLE inh: inhibitors of PABP1 MLLE–PAM2 peptide binding, primary screen, biochemical, fluorescence polarization, FITC-PAM2, GST-MLLE; Polyadenylate-binding protein 1 (Homo sapiens), P11940; inhibition, % at 20 µM; 360,000 compounds, 0.36% hits; in the data active means inhibition above about 35%, passing the limit was not always enough;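 further: plate controls were DMSO wells with GST-MLLE for no effect and wells lacking GST-MLLE protein for full effect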
GRK2 inh: compounds blocking aptamer binding on GRK2 – biochemical, human GRK2, bead flow cytometry, HTS, primary screen; Beta-adrenergic receptor kinase 1 (Homo sapiens), P25098; FAM-aptamer displacement from GRK2; inhibition of aptamer binding, % at 10 µM; 330,000 compounds, 0.59% hits; AID 488847, 2010;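 active means inhibition of aptamer binding above 40%, roughly 3 SD of noise, on plates passing a quality check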;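 further: median bead fluorescence of bound FAM aptamer so fluorescent compounds give negative values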
Target sequence (P25098 whole entry, looked up): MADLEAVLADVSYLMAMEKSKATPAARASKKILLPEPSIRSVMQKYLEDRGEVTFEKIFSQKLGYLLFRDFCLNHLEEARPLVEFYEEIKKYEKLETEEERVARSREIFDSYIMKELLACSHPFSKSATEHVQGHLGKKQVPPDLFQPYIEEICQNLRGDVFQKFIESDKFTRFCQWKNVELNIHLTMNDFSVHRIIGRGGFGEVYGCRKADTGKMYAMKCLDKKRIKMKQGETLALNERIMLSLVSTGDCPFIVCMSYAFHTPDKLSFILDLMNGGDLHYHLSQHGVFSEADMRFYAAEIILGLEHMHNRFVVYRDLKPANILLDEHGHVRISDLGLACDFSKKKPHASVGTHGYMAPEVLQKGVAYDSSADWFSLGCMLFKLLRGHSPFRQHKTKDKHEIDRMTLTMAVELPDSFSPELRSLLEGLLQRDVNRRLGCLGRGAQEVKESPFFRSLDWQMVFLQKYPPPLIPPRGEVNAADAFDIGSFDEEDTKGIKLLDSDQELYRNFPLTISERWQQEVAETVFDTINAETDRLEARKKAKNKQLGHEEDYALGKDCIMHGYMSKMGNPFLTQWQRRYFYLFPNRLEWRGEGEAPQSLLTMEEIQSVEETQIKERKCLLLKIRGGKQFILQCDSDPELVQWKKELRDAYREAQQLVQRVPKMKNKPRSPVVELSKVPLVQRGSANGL
PERK inh: block of dimerizer-induced PERK translation repression, primary screen, PERK inhibitor project, CHO PERK-DD cells, SEAP luminescence, HTS | AID 1416, 2008 | inhibition, % at 5.6 µM | Eukaryotic translation initiation factor 2-alpha kinase 3 (Homo sapiens), Q9NZJ5 | CHO PERK-DD fusion, SEAP luminescence translation reporter | 220,000 compounds, 0.17% hits;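 active means inhibition above the mean inhibition of all tested compounds plus 3 SD, set separately per screening campaign, cut at about 2.9% in these data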;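 further: PERK kinase domain activated by AP20187 dimerizer at 100 nM; 0% = DMSO with dimerizer and 100% = rapamycin at 8.4 µM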
PABP FP inh: PABP poly(A) RNA binding inhibitors, primary screen, biochemical, fluorescence polarization, uHTS. AID 2014, 2009. inhibition, % at 35 µM. 290,000 compounds, 1% hits. Polyadenylate-binding protein 1 (Homo sapiens), P11940;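 further: calls also rest on retests at 20 µM and on dose response follow-up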
eIF4H inh: human eIF4H binding inhibitors, primary screen, translation initiation inhibitor project, biochemical, uHTS, fluorescence polarization. inhibition, % at 35 µM. eIF4H fluorescence polarization binding assay. Eukaryotic translation initiation factor 4H (Homo sapiens), Q15056. 290,000 compounds, 0.94% hits;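 further: calls also rest on retests at 20 µM and on dose response follow-up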
Numbers without * were called inactive; ? = inconclusive; · = not tested or not shown; + = active, no number. Unless noted, how the calls were made is not given here.

SMILES | PABP1 MLLE inh | GRK2 inh | PERK inh | PABP FP inh | eIF4H inh
CCCCNC(=O)Cn1cnc2sc(C)c(S(=O)(=O)N3CCN(c4ncccn4)CC3)c2c1=O | 2.0 | 0.0 | 0.0 | -15.3 | 1.0
O=c1cnnc(SCc2ccc([N+](=O)[O-])cc2)[nH]1 | 16.2 | 0.0 | 1.5 | 7.6 | -6.7
O=[N+]([O-])C(/C=C(\Cl)[N+](=O)[O-])=C1N(Cc2ccc(Cl)nc2)CCN1Cc1ccc(Cl)nc1 | -82.3 | 0.0 | -0.3 | 36.1* | ?
COc1ccccc1N1CCN(/N=C/c2c(C)nn(-c3ccccc3)c2C)CC1 | 40.5* | 0.0 | -0.9 | -9.4 | -6.1
CC1(C)C(=O)OC(C(=O)c2ccc(Cl)cc2)C(C)(C)C1=O (stereo not given) | 4.8 | 100.0* | 1.2 | -1.3 | 6.2
Cc1ccc(CN2CCc3[nH]c(=S)[nH]c(=O)c3C2)cc1 | 28.4 | 0.0 | · | 2.2 | -6.8
N#C/C(=C\c1ccc(OC(=O)c2ccc(Cl)s2)cc1)c1nc2ccccc2[nH]1 | 15.8 | 81.0* | 0.2 | + | 51.4*
CN(C)CCCNCCCCNC(=O)/C=N/O | 2.5 | 6.0 | -0.2 | 60.8* | 16.2
O=Cc1c(Cl)[nH]c(=O)n1-c1ccccc1 | 5.2 | · | 0.7 | 53.2* | 4.0
Cn1c(=O)oc2cc(S(=O)(=O)N3CCN(c4cccc(Cl)c4)CC3)ccc21 | -6.8 | 1.0 | 1.3 | 112.2* | 103.1*
CCOC(=O)c1c(/N=C/N(C)C)sc(/C=N/Nc2ccccc2)c1-c1ccccc1 | -53.0 | 1.0 | 0.4 | 1.5 | -4.9
Cc1ccc(S(=O)(=O)NCC(=O)OC(C)C(=O)NC(=O)NC2CCCCC2)cc1C (stereo not given) | -1.9 | 0.0 | · | · | ·
O=C1N/C(=C/c2ccco2)C(=O)N1Cc1ccccc1F | 7.3 | 20.0 | 1.1 | + | 95.6*
Cn1nccc1C(=O)Nc1cc(Cl)ccc1Cl | -0.4 | 1.0 | · | · | ·
CC1OC(OCC2OC(Oc3c(-c4ccc(O)cc4)oc4cc(O)cc(O)c4c3=O)C(O)C(O)C2O)C(O)C(O)C1O (stereo not given) | 13.2 | 0.0 | 0.1 | ? | ?
Oc1cc(NCc2ccc(F)cc2)cc2cccnc12 | 21.7 | 2.0 | · | · | ·
COCC1CCN(C(=O)C2CCC(=O)N(C3CCCCCC3)C2)CC1 (stereo not given) | -4.2 | 0.0 | · | -0.3 | -6.4
O=C(/C=C/c1ccco1)NCc1ccc(F)cc1 | 2.9 | 0.0 | 0.5 | 12.2 | 3.2
CC(=O)Cc1nnn(-c2cc(C)on2)n1 | · | 0.0 | 0.3 | 8.5 | -5.5
Cc1c(NC(=O)Oc2ccccc2)sc(=S)n1C | 38.6* | 3.0 | 1.2 | 4.3 | -3.3
Oc1ccc2ccccc2c1C1Nc2cccc3cccc(c23)N1 | -9.9 | 2.0 | 0.1 | 50.5* | 76.6*
O=C(Nc1ccc2nc(-c3ccco3)[nH]c2c1)c1ccco1 | 11.7 | 1.0 | 0.0 | 25.8* | 60.7
CC(C)[C@@H](C(=O)NCC1CCC(C(=O)O)CC1)n1nnc2ccccc2c1=O (stereo not given in full) | 7.5 | 2.0 | 0.9 | -0.6 | 0.7
Cc1cccnc1NC1(C(F)(F)F)N=C2SCCN2C1=O (stereo not given) | 7.1 | 4.0 | 1.0 | 2.4 | -5.6
Cc1ccc(NC(=O)COc2cccc(Oc3ccccc3)c2)cc1S(=O)(=O)N1CCOCC1 | -2.3 | 0.0 | · | · | ·
SMILES | PABP1 MLLE inh | GRK2 inh | PERK inh | PABP FP inh | eIF4H inh
NCCCCc1cn(CC(=O)N2CCNCC2)nn1 | 5.5 | 1.0 | 0.8 | 57.1* | 7.1
O=C1c2ccccc2C(=O)c2c(Nc3ccc(CCO)cc3)ccc(O)c21 | 3.0 | 3.0 | -1.7 | 16.3 | 13.1
Cc1ccc(S(=O)(=O)NCc2ccc3c(c2)cc(C)n3C)cc1 | 34.6 | 21.0 | 1.9 | 4.3* | 57.9*
O=C(NC(=S)Nc1ccc(CN2CCCCC2)cc1)c1ccco1 | 36.2* | 0.0 | -0.2 | 4.8 | -8.5
CCN(CC)C1=N/C(=C\c2ccco2)C(=O)N1c1ccccc1 | 1.0 | 5.0 | 0.7 | 15.2 | 42.7
Cc1cc(-c2csc(NC(=O)c3cc4ccccc4o3)n2)c(C)n1C | -19.0 | 2.0 | 0.1 | 11.5* | 98.3*
COc1ccc(OC)c2c1C(=O)C(Cl)=C(Cl)C2=O | 57.6* | 3.0 | -1.4 | 7.7 | -10.5
COc1ccc(Cc2nnc(NC(=O)C3CCCO3)s2)cc1OC (stereo not given) | 44.9* | 0.0 | 0.2 | 0.0 | -6.6
O=C(CCN1C(=O)/C(=C\C=C\c2ccccc2)SC1=S)Nc1cccc(C(=O)O)c1 | -7.0 | 7.0 | · | 77.9* | 88.2*
N#C/C(=C\c1ccc(-c2ccc([N+](=O)[O-])cc2)o1)C(=O)Nc1nc(-c2cccs2)cs1 | -17.0 | 4.0 | -0.1 | 2.2 | 9.4
O=C(CSc1ccc(-c2ccco2)nn1)NCc1ccc(Cl)cc1 | 22.0 | 0.0 | 0.5 | -2.0 | 1.3
Cc1ccc(CSCCNS(=O)(=O)c2ccccc2)cc1 | 7.9 | 0.0 | 0.8 | 121.4* | 50.2*
Cc1cccc(OCCN2C(=O)C(=O)c3cccc(C)c32)c1 | -6.2 | 2.0 | 0.7 | 74.1 | 1.1*
N#Cc1cccc(-c2csc(C(O)c3ccco3)n2)c1 (stereo not given) | -6.0 | · | · | · | ·
COC(=O)CCC[C@H]1CC2(C[C@H](CCCO[Si](C)(C)C(C)(C)C)N1C(=O)OC(C)(C)C)OCCO2 | -6.3 | 0.0 | · | · | ·
O=C(CSc1ncccc1-c1nc2ccccc2[nH]1)Nc1ccc2c(c1)OCCO2 | -24.5 | 0.0 | -0.3 | -6.2 | -7.2
C/C=C/C=C/C(=O)[C@@H]1[C@@H]([C@]2(C)OC(=O)C(C)=C2O)[C@H]2/C(=C(O)/C=C/C=C/C)C(=O)[C@]1(C)C(=O)C2(C)O (stereo not given in full) | -7.5 | 12.0 | · | 40.1 | 60.7*
CCCCn1c(SCC(N)=O)nc2sc3c(c2c1=O)CCC3 | -3.8 | 4.0 | · | -0.9 | 7.1
Cc1onc(-c2ccccc2Cl)c1C(=O)NCc1ccco1 | -1.8 | 4.0 | 0.1 | 75.3* | 95.0*
O=C(CSc1nnc(-c2cccnc2)o1)Nc1ccccc1Br | 9.5 | 0.0 | · | -3.0 | -9.4
Cc1nn(-c2ccccc2)c(N2CCCC2)c1/C=N/NC(=O)c1cc2ccccc2cc1O | -51.4 | 66.0* | 0.6 | -2.5 | 37.1
Cc1csc(NC(=O)c2ccc(C(=O)Nc3nc(C)cs3)cc2)n1 | · | 7.0 | -0.1 | 3.5* | ?
O=C(CN1C(=O)NC2(CCCc3ccccc32)C1=O)NCc1cccs1 (stereo not given) | -4.6 | 0.0 | · | · | ·
COc1ccccc1-c1csc(C(NC(C)=O)c2ccc(F)c(F)c2)n1 (stereo not given) | -5.8 | · | · | · | ·
Cc1cccc(C)c1NC(=O)c1ccc2sc([C@@H]3O[C@H](CO)[C@H](O)[C@H](O)[C@H]3O)nc2c1 | 13.2 | · | · | · | ·
CCCCc1nc2sc3c(=O)n(N)cnc3c2c2c1CCC2 | 5.3 | 0.0 | 3.0* | -6.2 | -1.8
COc1ccc(/C=C2/NC(=O)N(Cc3ccccc3F)C2=O)cc1OC | -3.2 | 5.0 | -0.2 | 76.2* | ?
CCOC(=O)N1CCC(N(CCN(C)C)C(=S)Nc2ccccc2OC)CC1 | 18.0 | 0.0 | 1.1 | 3.7 | -2.7
